Experimental data taken from the supplement of paper PMC10849652.
About 7,900 targets were measured; listed, in parts, are those with a hit and a random draw of the rest. About 0.6% of all pairs of compound and target were hits.

Each target was assayed with Cc1ccc(NC(=O)c2ccc(CN3CC[C@H](N(C)C)C3)c(C(F)(F)F)c2)cc1Nc1nccc(-c2cncnc2)n1 [bafetinib] (assay: log2 fold change, soluble protein after heating vs DMSO (PISA); higher = thermal stabilisation; K562 cells, 10 uM, 30 min; active = over 0.2 and 3.5 SD of the protein, either way, in both replicates (recomputed)).
Summary of the method: (§1)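 Thermal stability values are relative to control samples and come from duplicates. They are expressed as log2 fold changes. For measurement, K562 cells (2×10^6 cells/mL) received 10 μM compound for 30 min, and aliquots were heated for 3 min over 48°C-58°C, pooled, and extracted at 4°C in PBS with 0.5% NP-40. Soluble protein, the supernatant after 21,000xg for 90 min, was quantified by TMTpro 16plex LC-MS/MS with equalised channel sums.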

UniProt P57081, sequence (P57081 whole entry, looked up): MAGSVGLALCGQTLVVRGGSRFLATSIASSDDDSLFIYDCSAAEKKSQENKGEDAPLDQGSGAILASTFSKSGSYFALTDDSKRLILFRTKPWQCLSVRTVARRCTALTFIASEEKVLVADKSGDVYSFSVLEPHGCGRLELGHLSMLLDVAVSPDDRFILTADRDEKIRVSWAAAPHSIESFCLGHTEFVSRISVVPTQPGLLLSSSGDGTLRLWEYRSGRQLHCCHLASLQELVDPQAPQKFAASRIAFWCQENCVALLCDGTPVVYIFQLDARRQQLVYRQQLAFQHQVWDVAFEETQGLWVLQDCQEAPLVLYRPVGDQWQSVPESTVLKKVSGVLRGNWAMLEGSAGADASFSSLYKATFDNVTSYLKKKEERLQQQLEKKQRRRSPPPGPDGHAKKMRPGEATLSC
UniProt P51809, sequence (P51809 whole entry, looked up): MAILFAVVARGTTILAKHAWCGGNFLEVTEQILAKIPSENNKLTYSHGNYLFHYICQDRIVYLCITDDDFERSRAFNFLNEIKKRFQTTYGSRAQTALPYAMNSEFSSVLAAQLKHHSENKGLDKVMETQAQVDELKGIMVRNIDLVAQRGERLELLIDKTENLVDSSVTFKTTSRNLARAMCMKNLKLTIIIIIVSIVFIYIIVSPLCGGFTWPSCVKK
UniProt O60763, sequence (O60763 whole entry, looked up): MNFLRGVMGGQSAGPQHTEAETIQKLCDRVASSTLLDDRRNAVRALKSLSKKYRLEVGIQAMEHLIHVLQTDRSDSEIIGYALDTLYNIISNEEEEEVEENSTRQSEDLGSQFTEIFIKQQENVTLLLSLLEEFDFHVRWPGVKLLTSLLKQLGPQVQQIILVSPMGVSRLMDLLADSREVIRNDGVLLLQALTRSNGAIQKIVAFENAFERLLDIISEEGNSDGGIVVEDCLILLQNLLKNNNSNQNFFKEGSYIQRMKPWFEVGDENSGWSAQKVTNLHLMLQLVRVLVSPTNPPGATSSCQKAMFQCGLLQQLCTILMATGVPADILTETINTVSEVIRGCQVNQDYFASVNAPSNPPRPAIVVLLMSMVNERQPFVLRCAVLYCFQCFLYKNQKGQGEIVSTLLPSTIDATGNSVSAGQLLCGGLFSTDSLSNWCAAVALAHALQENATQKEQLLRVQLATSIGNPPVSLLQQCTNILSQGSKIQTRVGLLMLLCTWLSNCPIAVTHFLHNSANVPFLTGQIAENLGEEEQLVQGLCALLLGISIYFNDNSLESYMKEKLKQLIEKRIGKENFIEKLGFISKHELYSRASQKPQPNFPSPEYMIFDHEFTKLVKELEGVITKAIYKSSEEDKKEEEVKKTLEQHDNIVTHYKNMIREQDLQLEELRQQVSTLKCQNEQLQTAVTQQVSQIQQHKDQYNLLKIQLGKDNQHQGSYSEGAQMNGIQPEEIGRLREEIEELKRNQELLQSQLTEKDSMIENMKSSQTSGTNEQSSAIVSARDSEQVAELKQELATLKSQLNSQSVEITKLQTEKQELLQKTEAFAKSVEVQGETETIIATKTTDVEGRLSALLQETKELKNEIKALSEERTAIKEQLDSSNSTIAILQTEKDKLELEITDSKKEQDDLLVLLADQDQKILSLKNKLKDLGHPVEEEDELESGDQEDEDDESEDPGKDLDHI
UniProt Q96QU8, sequence (Q96QU8 whole entry, looked up): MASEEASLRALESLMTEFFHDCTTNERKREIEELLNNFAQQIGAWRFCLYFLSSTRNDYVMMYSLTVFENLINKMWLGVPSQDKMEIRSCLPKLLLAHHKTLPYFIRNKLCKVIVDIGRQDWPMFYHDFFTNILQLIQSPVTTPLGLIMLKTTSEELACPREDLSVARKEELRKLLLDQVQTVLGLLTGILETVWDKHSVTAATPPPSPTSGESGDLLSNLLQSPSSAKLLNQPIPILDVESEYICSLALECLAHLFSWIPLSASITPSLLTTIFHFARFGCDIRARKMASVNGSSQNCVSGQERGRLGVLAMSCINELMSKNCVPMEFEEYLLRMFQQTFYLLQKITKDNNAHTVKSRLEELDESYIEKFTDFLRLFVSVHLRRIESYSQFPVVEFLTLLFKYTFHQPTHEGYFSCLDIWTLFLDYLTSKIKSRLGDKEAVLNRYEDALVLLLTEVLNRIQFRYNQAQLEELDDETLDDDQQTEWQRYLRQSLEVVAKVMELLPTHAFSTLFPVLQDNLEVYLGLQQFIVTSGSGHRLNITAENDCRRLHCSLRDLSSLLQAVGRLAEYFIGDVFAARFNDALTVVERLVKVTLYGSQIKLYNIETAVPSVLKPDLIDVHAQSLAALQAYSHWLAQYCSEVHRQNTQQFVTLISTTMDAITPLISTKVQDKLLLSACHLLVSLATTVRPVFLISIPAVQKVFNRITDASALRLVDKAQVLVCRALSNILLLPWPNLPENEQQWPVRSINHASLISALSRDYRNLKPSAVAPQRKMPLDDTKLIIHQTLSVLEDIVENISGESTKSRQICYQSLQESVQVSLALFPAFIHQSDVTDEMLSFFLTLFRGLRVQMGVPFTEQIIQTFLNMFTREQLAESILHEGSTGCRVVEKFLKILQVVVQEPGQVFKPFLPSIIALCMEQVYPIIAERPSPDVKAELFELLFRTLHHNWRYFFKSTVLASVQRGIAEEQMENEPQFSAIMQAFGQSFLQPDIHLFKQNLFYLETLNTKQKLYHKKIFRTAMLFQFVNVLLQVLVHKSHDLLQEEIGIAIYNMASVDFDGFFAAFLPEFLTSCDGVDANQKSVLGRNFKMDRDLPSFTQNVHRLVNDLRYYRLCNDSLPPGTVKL
UniProt Q7Z6J8, sequence (Q7Z6J8 whole entry, looked up): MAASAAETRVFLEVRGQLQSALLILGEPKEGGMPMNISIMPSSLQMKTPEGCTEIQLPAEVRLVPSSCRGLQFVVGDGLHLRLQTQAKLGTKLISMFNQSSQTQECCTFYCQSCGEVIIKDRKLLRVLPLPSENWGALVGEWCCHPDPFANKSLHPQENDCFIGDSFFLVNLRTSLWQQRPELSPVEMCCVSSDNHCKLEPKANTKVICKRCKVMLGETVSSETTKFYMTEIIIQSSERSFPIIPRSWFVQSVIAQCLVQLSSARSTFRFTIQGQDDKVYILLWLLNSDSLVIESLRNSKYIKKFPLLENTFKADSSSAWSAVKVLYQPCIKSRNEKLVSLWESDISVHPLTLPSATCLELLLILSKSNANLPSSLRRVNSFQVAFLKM
UniProt Q14139, sequence (Q14139 whole entry, looked up): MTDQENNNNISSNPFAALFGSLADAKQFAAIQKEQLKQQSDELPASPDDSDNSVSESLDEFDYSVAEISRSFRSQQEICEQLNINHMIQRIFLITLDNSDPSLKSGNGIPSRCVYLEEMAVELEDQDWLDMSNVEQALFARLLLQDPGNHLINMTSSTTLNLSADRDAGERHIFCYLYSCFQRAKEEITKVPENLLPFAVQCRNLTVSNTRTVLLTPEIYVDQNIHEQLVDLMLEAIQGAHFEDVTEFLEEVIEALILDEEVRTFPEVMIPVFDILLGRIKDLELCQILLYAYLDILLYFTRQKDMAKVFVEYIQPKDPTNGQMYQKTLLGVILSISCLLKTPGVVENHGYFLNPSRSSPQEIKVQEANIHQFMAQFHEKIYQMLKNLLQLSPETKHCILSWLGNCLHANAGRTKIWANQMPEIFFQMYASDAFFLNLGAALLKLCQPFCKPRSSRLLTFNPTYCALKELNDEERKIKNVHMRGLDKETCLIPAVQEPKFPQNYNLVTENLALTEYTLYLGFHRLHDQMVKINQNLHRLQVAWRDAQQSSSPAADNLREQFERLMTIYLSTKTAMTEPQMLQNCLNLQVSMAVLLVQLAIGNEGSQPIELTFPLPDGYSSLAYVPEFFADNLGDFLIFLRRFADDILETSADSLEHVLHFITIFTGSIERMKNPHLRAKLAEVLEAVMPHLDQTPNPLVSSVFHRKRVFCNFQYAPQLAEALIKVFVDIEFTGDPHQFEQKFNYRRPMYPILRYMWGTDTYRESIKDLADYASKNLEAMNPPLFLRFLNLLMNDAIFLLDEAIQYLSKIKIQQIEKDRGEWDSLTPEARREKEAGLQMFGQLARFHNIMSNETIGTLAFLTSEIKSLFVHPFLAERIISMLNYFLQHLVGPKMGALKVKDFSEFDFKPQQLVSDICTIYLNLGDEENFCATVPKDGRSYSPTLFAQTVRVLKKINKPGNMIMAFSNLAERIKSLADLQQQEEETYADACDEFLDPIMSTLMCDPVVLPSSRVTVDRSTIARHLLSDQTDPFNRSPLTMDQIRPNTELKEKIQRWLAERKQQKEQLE
UniProt Q92973, sequence (Q92973 whole entry, looked up): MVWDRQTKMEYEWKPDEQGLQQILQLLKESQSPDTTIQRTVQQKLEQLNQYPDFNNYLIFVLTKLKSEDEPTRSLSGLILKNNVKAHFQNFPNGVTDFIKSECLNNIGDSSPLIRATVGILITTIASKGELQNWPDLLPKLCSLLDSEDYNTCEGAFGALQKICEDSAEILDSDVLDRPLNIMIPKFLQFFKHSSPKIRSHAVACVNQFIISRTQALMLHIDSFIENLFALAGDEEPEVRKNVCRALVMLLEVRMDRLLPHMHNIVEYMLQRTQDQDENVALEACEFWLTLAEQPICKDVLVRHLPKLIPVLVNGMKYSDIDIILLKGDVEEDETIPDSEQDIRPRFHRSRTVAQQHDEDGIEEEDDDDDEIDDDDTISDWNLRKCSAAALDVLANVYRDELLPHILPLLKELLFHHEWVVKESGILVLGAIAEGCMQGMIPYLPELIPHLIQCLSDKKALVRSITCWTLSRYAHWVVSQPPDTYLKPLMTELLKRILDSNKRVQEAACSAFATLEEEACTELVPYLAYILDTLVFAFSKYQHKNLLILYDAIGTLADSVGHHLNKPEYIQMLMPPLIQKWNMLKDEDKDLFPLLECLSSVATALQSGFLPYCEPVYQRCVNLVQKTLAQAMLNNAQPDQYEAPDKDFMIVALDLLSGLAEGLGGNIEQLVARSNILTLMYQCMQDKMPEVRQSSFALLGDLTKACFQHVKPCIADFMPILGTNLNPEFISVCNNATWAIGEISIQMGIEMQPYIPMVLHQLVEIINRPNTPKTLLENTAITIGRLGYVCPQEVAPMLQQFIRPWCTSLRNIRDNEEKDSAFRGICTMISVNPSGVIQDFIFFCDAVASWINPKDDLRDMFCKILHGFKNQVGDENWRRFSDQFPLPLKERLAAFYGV

Row | Target | log2 fold change
1 | TMEM8A (UniProt Q9HCN3) | -0.054 (inactive)
2 | UBAP2L isoform 1 (UniProt Q14157) | -0.006 (inactive)
3 | UBE4A isoform 2 (UniProt Q14139) | 0.01 (inactive)
4 | XPNPEP1 isoform 3 (UniProt Q9NQW7) | -0.047 (inactive)
5 | UTP14A (UniProt Q9BVJ6) | 0.157 (inactive)
6 | VAMP7 (UniProt P51809) | -0.066 (inactive)
7 | WARS1 (UniProt G3V3P2) | -0.076 (inactive)
8 | WDR4 (UniProt P57081) | 0.455 (active)
9 | TOP2A isoform 4 (UniProt P11388) | 0.308 (inactive)
10 | UBA1 (UniProt P22314) | 0.034 (inactive)
11 | WDHD1 (UniProt O75717) | -0.009 (inactive)
12 | WDR61 (UniProt Q9GZS3) | -0.01 (inactive)
13 | VTI1A (UniProt Q96AJ9) | -0.004 (inactive)
14 | VPS8 (UniProt Q8N3P4) | 0.073 (inactive)
15 | USO1 isoform 2 (UniProt O60763) | -0.055 (inactive)
16 | TSFM (UniProt P43897) | 0.091 (inactive)
17 | TMEM9 (UniProt Q9P0T7) | 0.028 (inactive)
18 | UBAP1 isoform 4 (UniProt Q9NZ09) | -0.026 (inactive)

Row | Target | log2 fold change
19 | VPS50 (UniProt Q96JG6) | 0.017 (inactive)
20 | UNC119B (UniProt A6NIH7) | 0.424 (inactive)
21 | XPO6 (UniProt Q96QU8) | 0.057 (inactive)
22 | TUBA4A (UniProt P68366) | 0.038 (inactive)
23 | TRMT10C (UniProt Q7L0Y3) | -0.044 (inactive)
24 | TMEM120A (UniProt Q9BXJ8) | 0.454 (active)
25 | UBXN10 (UniProt Q96LJ8) | 0.002 (inactive)
26 | TNPO1 (UniProt Q92973) | -0.104 (inactive)
27 | UFL1 (UniProt O94874) | 0.032 (inactive)
28 | VTI1B (UniProt Q9UEU0) | -0.064 (inactive)
29 | VKORC1 (UniProt Q9BQB6) | -0.062 (inactive)
30 | VPS52 (UniProt Q8N1B4) | -0.005 (inactive)
31 | UBE3D (UniProt Q7Z6J8) | -0.036 (inactive)
32 | VPS33B (UniProt Q9H267) | 0.01 (inactive)
33 | WDR4 isoform 3 (UniProt P57081) | 0.125 (inactive)
34 | USP48 isoform 8 (UniProt Q86UV5) | 0.005 (inactive)
35 | UBE2S (UniProt Q16763) | -0.025 (inactive)
36 | TMTC3 (UniProt Q6ZXV5) | -0.07 (inactive)

Each target was assayed with Cc1cccc(CC(=O)N2CCc3c2ccc(-c2cn(C)c4ncnc(N)c24)c3F)n1 in the same assay as above.
Summary of the method: as §1

Row | Target | log2 fold change
37 | TMEM8A (UniProt Q9HCN3) | 0.096 (inactive)
38 | UBAP2L isoform 1 (UniProt Q14157) | -0.043 (inactive)
39 | UBE4A isoform 2 (UniProt Q14139) | 0.065 (inactive)
40 | XPNPEP1 isoform 3 (UniProt Q9NQW7) | -0.013 (inactive)
41 | UTP14A (UniProt Q9BVJ6) | 0 (inactive)
42 | VAMP7 (UniProt P51809) | 0.025 (inactive)
43 | WDR4 (UniProt P57081) | -0.06 (inactive)
44 | TOP2A isoform 4 (UniProt P11388) | 0.092 (inactive)
45 | UBA1 (UniProt P22314) | 0.187 (inactive)
46 | WDHD1 (UniProt O75717) | 0.008 (inactive)
47 | WDR61 (UniProt Q9GZS3) | -0.033 (inactive)
48 | VTI1A (UniProt Q96AJ9) | -0.061 (inactive)
49 | VPS8 (UniProt Q8N3P4) | 0.043 (inactive)
50 | USO1 isoform 2 (UniProt O60763) | 0.036 (inactive)
51 | TSFM (UniProt P43897) | -0.087 (inactive)
52 | TMEM9 (UniProt Q9P0T7) | -0.048 (inactive)
53 | UBAP1 isoform 4 (UniProt Q9NZ09) | -0.022 (inactive)
54 | VPS50 (UniProt Q96JG6) | 0.088 (inactive)

Row | Target | log2 fold change
55 | UNC119B (UniProt A6NIH7) | -0.006 (inactive)
56 | XPO6 (UniProt Q96QU8) | -0.05 (inactive)
57 | TUBA4A (UniProt P68366) | -0.028 (inactive)
58 | TRMT10C (UniProt Q7L0Y3) | 0.107 (inactive)
59 | TMEM120A (UniProt Q9BXJ8) | -0.054 (inactive)
60 | UBXN10 (UniProt Q96LJ8) | -0.266 (inactive)
61 | TNPO1 (UniProt Q92973) | 0.022 (inactive)
62 | UFL1 (UniProt O94874) | 0.018 (inactive)
63 | VTI1B (UniProt Q9UEU0) | -0.177 (inactive)
64 | VKORC1 (UniProt Q9BQB6) | 0.045 (inactive)
65 | VPS52 (UniProt Q8N1B4) | -0.031 (inactive)
66 | UBE3D (UniProt Q7Z6J8) | -0.047 (inactive)
67 | VPS33B (UniProt Q9H267) | 0.04 (inactive)
68 | WDR4 isoform 3 (UniProt P57081) | 0.057 (inactive)
69 | USP48 isoform 8 (UniProt Q86UV5) | -0.089 (inactive)
70 | UBE2S (UniProt Q16763) | -0.08 (inactive)
71 | TMTC3 (UniProt Q6ZXV5) | -0.02 (inactive)
